Among the test systems are DU-145 prostate; K-562 leukemia; MALME-3M melanoma; MDA-MB-231 breast; RXF 393 renal; SF-268 CNS; SF-295 CNS; SF-539 CNS; UACC-257 melanoma; M14 melanoma.
Common to all, as to assay: NCI-60 one-dose screen, 48 h (100 = growth as untreated, 0 = no growth, -100 = all killed)
Common to all, as to conditions: 10 µM unless noted

This is part of a sample that, as a whole, favours compounds with a hit. Of some 83,000 tested, about 20% had one in any assay.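 Single-concentration screen, 48 h exposure, 96-well plates. Endpoint: percent growth. Below 10 = active.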 Unmarked numbers belong to inactive results. Active and inactive are the calls of the source.

`O=C(Nc1ccccc1)c1ccco1`: the growth with DU-145 prostate was 112%; with K-562 leukemia, 93.7%; in the assay on MALME-3M melanoma, 92.9%; in the assay with MDA-MB-231 breast, 112%; in the assay on RXF 393 renal it was 123%; with SF-268 CNS, 117%. The growth is 103% with SF-295 CNS, 102% in the assay with SF-539 CNS, 107% in the assay with UACC-257 melanoma and 97% with M14 melanoma.

Regarding `CCOc1ccc(NC(=S)N2CCC(CCCC3CCN(C(=S)Nc4ccc(OCC)cc4)CC3)CC2)cc1`, the growth is 95.9% with DU-145 prostate; 61.5% in the assay with K-562 leukemia; 80.1% in the assay on MALME-3M melanoma; 92.4% in the assay on MDA-MB-231 breast; 110% in the assay with RXF 393 renal; 83.1% in the assay on SF-268 CNS. Moreover, the growth in the assay with SF-295 CNS is 84.6%; in the assay on SF-539 CNS, 106%; with UACC-257 melanoma, 83.1%; in the assay with M14 melanoma, 97.9%.

Turning to `Nc1ncc([N+](=O)[O-])cn1`, the growth with DU-145 prostate was 104%; with K-562 leukemia, 108%; in the assay with MALME-3M melanoma, 103%; with MDA-MB-231 breast, 98.4%; in the assay on RXF 393 renal, 110%; in the assay on SF-268 CNS, 98.4%. Also, the growth in the assay with SF-295 CNS is 105%; with SF-539 CNS it was 105%; in the assay on UACC-257 melanoma, 84.7%; in the assay with M14 melanoma it was 100%.

In the case of `CCOC(=O)CNC(=O)Sc1ccc(C(C)(C)C)cc1`, the growth in the assay with DU-145 prostate was 114%; with K-562 leukemia, 71.9%; with MALME-3M melanoma it was 90.7%; in the assay with MDA-MB-231 breast it was 105%; in the assay on RXF 393 renal, 118%; in the assay with SF-268 CNS it was 107%. For the same compound, the growth is 102% in the assay with SF-295 CNS, 94% in the assay with SF-539 CNS, 111% in the assay on UACC-257 melanoma and 102% with M14 melanoma.

Consider `N#Cc1ccc2nc[nH]c2c1`, for which the growth is 101% in the assay on DU-145 prostate; 106% in the assay with K-562 leukemia; 102% in the assay on MALME-3M melanoma; 120% in the assay with MDA-MB-231 breast; 109% with RXF 393 renal; 104% with SF-268 CNS. In addition, the growth is 107% with SF-295 CNS, 113% in the assay on SF-539 CNS, 97.9% in the assay with UACC-257 melanoma and 107% in the assay with M14 melanoma.

With `CC(=O)NC(CCC(=O)c1ccccc1)C(=O)O` (stereo not given), the growth with DU-145 prostate was 107%; in the assay on K-562 leukemia, 108%; with MALME-3M melanoma it was 96.6%; in the assay on MDA-MB-231 breast, 107%; with RXF 393 renal it was 105%; in the assay with SF-268 CNS it was 101%. Moreover, the growth in the assay on SF-295 CNS was 101%; with SF-539 CNS it was 91.2%; in the assay on UACC-257 melanoma it was 76.7%; with M14 melanoma, 90.9%.

In the case of `C=C(C)[C@@H]1CC[C@]2(CO)CC[C@]3(C)[C@H](CC[C@@H]4[C@@]5(C)CC[C@H](O)C(C)(C)[C@@H]5CC[C@]43C)[C@@H]12`, the growth was 28.2% with DU-145 prostate; 24.3% with K-562 leukemia; 63% in the assay with MALME-3M melanoma; 4.46% (active) with MDA-MB-231 breast; -50.7% (active) in the assay on RXF 393 renal; 54.6% in the assay with SF-268 CNS. Also, the growth in the assay on SF-295 CNS is 71.4%; in the assay with SF-539 CNS, -33% (active); with UACC-257 melanoma it was 6.89% (active); in the assay with M14 melanoma it was 49.3%.

`CCC(=O)Oc1c(C)cc(O)c2ccccc12`: the growth in the assay on DU-145 prostate is 107%; in the assay on K-562 leukemia, 73.4%; in the assay with MALME-3M melanoma, 113%; with MDA-MB-231 breast, 88.6%; with RXF 393 renal, 92.4%; with SF-268 CNS, 90.9%. Also, the growth in the assay on SF-295 CNS was 83.4%; in the assay with SF-539 CNS, 91.6%; in the assay on UACC-257 melanoma it was 94.4%; in the assay on M14 melanoma it was 95.2%.

Consider `N#Cc1ccc(OC(=O)Nc2cc(Cl)cc(Cl)c2)cc1`, for which the growth with DU-145 prostate is 18.9% [100 µM]; in the assay on K-562 leukemia it was 6.66% [100 µM] (active); in the assay with MALME-3M melanoma it was -32.5% [100 µM] (active); in the assay with MDA-MB-231 breast it was -52.8% [100 µM] (active); in the assay with RXF 393 renal, 10.3% [100 µM]; with SF-268 CNS, 12.5% [100 µM]. Besides, the growth was -23.1% [100 µM] (active) with SF-295 CNS, -4.48% [100 µM] (active) in the assay on SF-539 CNS, -20.1% [100 µM] (active) in the assay with UACC-257 melanoma and -25.3% [100 µM] (active) with M14 melanoma.

As to `CCOC(OCC)C(=O)c1ccccc1`, the growth is 106% in the assay with DU-145 prostate; 109% with K-562 leukemia; 93.8% with MALME-3M melanoma; 111% in the assay with MDA-MB-231 breast; 109% in the assay with RXF 393 renal; 99.2% in the assay on SF-268 CNS. In addition, the growth was 113% with SF-295 CNS, 88.2% in the assay with SF-539 CNS, 85.9% in the assay on UACC-257 melanoma and 101% with M14 melanoma.

With `CCC1CCC(C)NC1` (stereo not given), the growth was 107% with DU-145 prostate; 102% in the assay on K-562 leukemia; 102% in the assay on MALME-3M melanoma; 120% with MDA-MB-231 breast; 107% in the assay with RXF 393 renal; 102% with SF-268 CNS. Moreover, the growth in the assay on SF-295 CNS is 92.1%; with SF-539 CNS, 99.7%; in the assay on UACC-257 melanoma, 96%; with M14 melanoma it was 95.2%.

For the compound `Nc1cccc2cccc(O)c12`, the growth is 99.1% in the assay on DU-145 prostate; 89.5% in the assay with K-562 leukemia; 75.2% with MALME-3M melanoma; 65.7% in the assay with MDA-MB-231 breast; 90.6% in the assay with RXF 393 renal; 96.1% in the assay on SF-268 CNS. Moreover, the growth was 93.8% in the assay on SF-295 CNS, 109% in the assay with SF-539 CNS, 100% in the assay with UACC-257 melanoma and 96.7% in the assay with M14 melanoma.

As to `OCC1OC(n2ccc3c2ncn2ncnc32)C(O)C1O` (stereo not given), the growth with DU-145 prostate was 16.9%; in the assay on K-562 leukemia it was 18.4%; in the assay on MALME-3M melanoma, 83.7%; in the assay on MDA-MB-231 breast it was 40.9%; with RXF 393 renal it was 38.3%; in the assay with SF-268 CNS, 47.4%. The growth with SF-295 CNS was 43.7%; in the assay on SF-539 CNS, 34.3%; with UACC-257 melanoma, 97.7%; in the assay with M14 melanoma, 51.3%.

For `CCCCCCCCCc1ccc(OC(C)=O)cc1`, the growth in the assay with DU-145 prostate is 103%; with K-562 leukemia it was 101%; in the assay with MALME-3M melanoma it was 103%; in the assay with MDA-MB-231 breast, 110%; in the assay on RXF 393 renal it was 111%; in the assay with SF-268 CNS it was 101%. The growth is 96.6% in the assay with SF-295 CNS, 92.8% in the assay with SF-539 CNS, 110% in the assay with UACC-257 melanoma and 99.5% in the assay with M14 melanoma.
